Results from PubChem BioAssay (NCI).
This is part of a sample that, as a whole, favours compounds with a hit. Of some 83,000 tested, about 20% had one in any assay.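 For each line, cells grew in 96-well plates with the test compound present at a single concentration for 48 hours.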 Unmarked numbers belong to inactive results. Activity calls are given as the source filed them. Rule for the calls: active = growth percent below 10; inactive = the rest.

Test system: MDA-MB-468 breast
Assay: NCI-60 one-dose screen, 48 h (100 = growth as untreated, 0 = no growth, -100 = all killed)
Conditions: 10 µM unless noted

| SMILES | growth |
| --- | --- |
| Nc1cccc(Nc2cc(S(=O)(=O)O)c(N)c3c2C(=O)c2ccccc2C3=O)c1 | 112% |
| COc1cc(C2CC(c3ccc(C)cc3)=NN2C(C)=O)ccc1Oc1ccnc2cc(Cl)ccc12 (stereo not given) | 78.6% |
| CC(=O)N1N=C(c2ccc(Nc3ccnc4cc(Cl)ccc34)cc2)CC1c1ccc(Cl)cc1 (stereo not given) | 24.3% |
| Cc1ccn2c3c(c(C(=O)O)c2c1)C(=O)c1ccccc1C3=O | 84.7% |
| Cc1ccc2c(=O)cc(C(=O)Nc3sc4c(c3C(=O)NCc3cccnc3)CCCC4)oc2c1C | 109% |
| CC(C)OP(=O)(OC(C)C)c1ncc(-c2ccc(C(F)(F)F)cc2)c(NC2CCCCCC2)n1 | 12.8% [33.3 µM] |
| Nc1ncc(-c2ccc3ncnc(NCc4ccccc4)c3c2)cn1 | -11.7% (active) |
| S=c1nc2[nH]c3ccccc3c2n[nH]1 | 109% |
| O=C(Cc1ccccc1)Nc1cccc(N=Cc2ccccc2O)c1 | 104% |
| COc1ccc(/C=C/c2n[nH]c3ccc(N4CCOC4=O)cc23)cc1 | -0.999% (active) |
| CCc1ccc(C2=C/C(=C/c3ccccc3)C(=O)N2CCc2ccc(S(N)(=O)=O)cc2)cc1 | 109% |
| O=C1c2ccccc2C(=O)c2c1oc1c2c(=O)[nH]c2ccc(Cl)cc21 | -32.4% (active) |
| O=C1CC(SC(=S)C2CCCC2=O)C(=O)N1 (stereo not given) | 106% |
| COc1cccc2nc3n(c12)C(c1c(F)cccc1F)SC3 (stereo not given) | 89.2% |
| CC1(C)C2CC=C(/C=N/NC(=O)C3CCC(=O)N3)C1C2 (stereo not given) | 114% |
| COc1ccc(NC(=O)c2sc3nc(C)c(C(=O)/C=C/c4ccccc4)cc3c2N)cc1 | 44.4% |
| CCOP(=O)(O)OP(=O)(O)OCC | 107% |
| COc1cc(/C=C/c2cc(/C=C/c3ccc(O)c(OC)c3)n(-c3ccc(Cl)cc3)c(=O)n2)ccc1O | 76.4% |
| CC(=O)N1c2ccccc2NC2=C(C(=O)N(Cc3ccccc3)C2(C)C)C1c1ccco1 (stereo not given) | -1.86% (active) |
| Cc1csc(NC(=O)c2sc3nc(-c4cccs4)ccc3c2N)n1 | 82% |

| SMILES | growth |
| --- | --- |
| CCCCCc1nc2c(c3c1CCCC3)CCCC2 | 75.5% |
| COc1ccc(-c2nc3c(c(-c4ccc(Cl)cc4)nn3-c3ccccc3)c(-c3ccc(O)cc3)c2C#N)cc1 | 54.8% |
| c1ccc(-c2n(Cc3ccc4ccccc4n3)c3ccccc3[n+]2Cc2ccc3ccccc3n2)cc1 | -34.3% (active) |
| Cc1nc2sc(C(=O)Nc3cccc(Br)c3C)c(N)c2cc1C(O)c1ccccc1 (stereo not given) | 17.9% |
| Cn1cc(-c2csc(-c3cn(C(=O)OC(C)(C)C)c4ccc(Br)cc34)n2)c2cccnc21 | 104% |
| COc1ccc(/C(=N/O)c2cc(F)c(F)c(OC)c2F)cc1O | 18.4% |
| Nc1ccc2c(c1Br)Cc1ccccc1-2 | 111% |
| Cc1cc(=O)oc2cc(Oc3nc(-c4ccccc4)cn4c(-c5ccccc5)cnc34)ccc12 | 44.2% |
| Cc1onc(-c2ccccc2)c1C(=O)N/N=C/c1cc(Cl)cc(Cl)c1O | 24.7% |
| COc1cc(C(=O)c2c(-c3ccccc3)oc3ccccc23)cc(OC)c1O | 0.857% (active) |
| CCN1CCN(Cc2ccc(NC(=O)Nc3cccc(-n4ccc5c(NC(=O)c6ccccc6)nccc54)c3)cc2C(F)(F)F)CC1 | 20.2% |
| O=S(=O)(NCCCNc1cc(-c2cn(-c3ccccc3)nc2-c2cccc(O)c2)ccn1)c1ccc(F)cc1 | -1.5% (active) |
| O=C(CCCSc1nc(-c2ccc(Cl)cc2)cc(-c2ccc(Cl)cc2)n1)NO | -49.5% (active) |
| COc1cc(-c2cc(/C=C/C(=O)c3ccc(F)c(F)c3)[nH]n2)cc(OC)c1OC | 33.8% |
| CCN(CC)CCSCCCNc1c(C)cnc2cc(Cl)ccc12 | 85.6% |
| CC/C=C\C/C=C\C[C@H]1C/C=C2/C(=O)C=C[C@H]2C/C=C\CCC(=O)O1 | -7.14% (active) |
| c1ccc2c(c1)CN(CCCN1CCOCC1)C2 | 89.7% |
| O=C(NCCN1CCOCC1)Nc1ccc(-c2cc3c(Nc4ccc(Oc5cccc(C(F)(F)F)c5)c(Cl)c4)ncnc3s2)cc1 | -28.3% (active) |
| CCCCCCCCC(C)OC(=O)c1nn(C(C)=O)c2ccccc12 (stereo not given) | 96.8% |
| Cn1cc(-c2csc(-c3c[nH]c4ncccc34)n2)c2cc(Br)cnc21 | 15.4% |
